± gives the standard deviation of the averaged measurements.

In test [1] the test system is DLD1. The test can be described thus: cell viability (CellTiter-Glo) relative to plate median (fraction of plate median); higher = more viable cells. Particulars: 5 µM; treatment time 24 h; reporter: 7TFP. The method in brief:
(§1)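 Normalisation used webcellHTS2 in additive mode without log transformation, scaling each well's luminescence to the plate median. The luminescence was firefly luciferase or CellTiterGlo, read on a Tecan F500 from parallel plates of colorectal cancer cells stably transduced with lentiviral TCF/Wnt firefly luciferase reporters. Those cells had been given library compounds at a final 5 µM for 24 h, and two independent replicates were averaged.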
(Cellular ATP, detected with luciferase, serves as a proxy for viable cell number.)

For another test, the system named is HCT116. Described as above. Conditions: 5 µM; treatment time 24 h; reporter: TCF4/Wnt. Summed up: as §1
Test [2] deals with SW480. The test is described as above. Conditions: 5 µM; treatment time 24 h; reporter: 7TFP. The method in brief:
as §1

The subject of test [3] is DLD1. Kind of test: TCF/Wnt firefly luciferase reporter signal relative to plate median (fraction of plate median); higher = higher Wnt reporter signal. Conditions: 5 µM; treatment time 24 h; reporter: 7TFP. Summed up: as §1
(In general: A reporter such as luciferase makes a cellular process visible.)

Test [4] concerns SW480. Described as above. Particulars: 5 µM; treatment time 24 h; reporter: 7TFP. Summed up:
as §1

Take `COc1c(O)cccc1O`: the figures for the cell viability in the test with DLD1 [1], with HCT116 and in the test on SW480 [2] were 0.99 ± 0.042, 0.962 ± 0.17 and 1.01, respectively. Also, the “TCF/Wnt firefly luciferase reporter signal” value with DLD1 [3] is 1.16 ± 0.05; with SW480 [4], 1.06 ± 0.021.

For `O=C(/C=C/c1ccccc1)c1ccc(O)cc1`, the cell viability with DLD1 [1] came to 0.834 ± 0.11; with HCT116, 0.906 ± 0.047; in the test with SW480 [2], 0.898 ± 0.013. Further, the “TCF/Wnt firefly luciferase reporter signal” value with DLD1 [3] amounted to 0.88 ± 0.1; with SW480 [4] it was 0.976 ± 0.2.

As to `COc1cc2ccc(=O)oc2cc1O`, the cell viability came to 1.09 ± 0.064 in the test with DLD1 [1], 1.09 in the test on HCT116 and 1.12 ± 0.085 in the test on SW480 [2]. Further, the “TCF/Wnt firefly luciferase reporter signal” value in the test with DLD1 [3] was found to be 0.999 ± 0.059; in the test on SW480 [4], 0.892 ± 0.12.

For the compound `CCCCC1C(=O)N(c2ccccc2)N(c2ccccc2)C1=O`, the cell viability was 1.02 ± 0.063 with DLD1 [1], 0.987 ± 0.12 in the test on HCT116 and 1.035 ± 0.0071 in the test on SW480 [2]. The “TCF/Wnt firefly luciferase reporter signal” value with DLD1 [3] worked out at 1.14 ± 0.085; with SW480 [4], 1.01 ± 0.024.

Take `CCOc1ccc(Cc2nccc3cc(OCC)c(OCC)cc23)cc1OCC`: the cell viability stood at 0.876 ± 0.016 with DLD1 [1], 0.885 ± 0.056 in the test on HCT116 and 0.921 ± 0.0071 in the test on SW480 [2]. Moreover, the “TCF/Wnt firefly luciferase reporter signal” value in the test with DLD1 [3] amounted to 0.99 ± 0.13; with SW480 [4], 0.95 ± 0.099.

`CC(C)=CCOc1cc2oc(=O)ccc2cc1O`: the values for the cell viability in the test with DLD1 [1], with HCT116 and in the test on SW480 [2] were 1.08 ± 0.014, 1.19 ± 0.11 and 1.04 ± 0.028, respectively. For the same compound, the entries for the “TCF/Wnt firefly luciferase reporter signal” value in the test on DLD1 [3] and with SW480 [4] were 1.005 ± 0.0071 and 1.07 ± 0.064, respectively.

Turning to `CC(=O)Oc1ccc2c(c1OC(C)=O)OCC1(O)Cc3c(cc(OC(C)=O)c(OC(C)=O)c3OC(C)=O)C21` (stereo not given), the cell viability with DLD1 [1] amounted to 0.96 ± 0.017; in the test on HCT116, 1.02 ± 0.074; in the test with SW480 [2], 0.959 ± 0.059. For the same compound, the figures for the “TCF/Wnt firefly luciferase reporter signal” value in the test with DLD1 [3] and with SW480 [4] were 0.939 ± 0.05 and 0.9105 ± 0.0064, respectively.

As to `COc1ccc(-c2coc3cc(O)cc(O)c3c2=O)cc1`, the cell viability with DLD1 [1] stood at 1.01 ± 0.065; in the test with HCT116, 0.888 ± 0.016; in the test with SW480 [2], 1.01 ± 0.044. Also, the “TCF/Wnt firefly luciferase reporter signal” value in the test on DLD1 [3] came out at 0.985 ± 0.16; with SW480 [4] it was 1.05 ± 0.064.

On to `N=C1C=CC(=C(c2ccc(N)cc2)c2ccc(N)cc2)C=C1`, for which the cell viability was found to be 0.908 ± 0.046 with DLD1 [1], 0.873 ± 0.0028 in the test on HCT116 and 0.829 ± 0.053 with SW480 [2]. Also, the “TCF/Wnt firefly luciferase reporter signal” value with DLD1 [3] stood at 0.923 ± 0.057; in the test on SW480 [4], 0.819 ± 0.14.

Consider `COC(=O)CC[C@@H](C)[C@H]1CC[C@H]2[C@@H]3CC[C@@H]4C[C@H](O)CC[C@]4(C)[C@H]3C[C@H](O)[C@]12C`, for which the cell viability in the test on DLD1 [1] stood at 0.964 ± 0.065; in the test with HCT116 it was 1.02 ± 0.097; in the test with SW480 [2], 0.944 ± 0.018. Besides, the figures for the “TCF/Wnt firefly luciferase reporter signal” value in the test with DLD1 [3] and in the test with SW480 [4] were 0.955 ± 0.079 and 0.875 ± 0.061, respectively.

On to `CC[C@H](c1ccc(O)cc1)[C@@H](CC)c1ccc(O)cc1`, for which the cell viability with DLD1 [1] amounted to 1.05 ± 0.028; in the test with HCT116 it was 1.12 ± 0.078; in the test on SW480 [2] it was 1.04 ± 0.057. Besides, the “TCF/Wnt firefly luciferase reporter signal” value was found to be 1.125 ± 0.0071 with DLD1 [3] and 1.09 ± 0.092 in the test with SW480 [4].

For `C[C@H]1COc2c(N3CCN(C)CC3)c(F)cc3c(=O)c(C(=O)O)cn1c23`, the cell viability with DLD1 [1] was found to be 0.891 ± 0.025; in the test with HCT116, 0.966 ± 0.04; with SW480 [2] it was 0.984 ± 0.023. In addition, the “TCF/Wnt firefly luciferase reporter signal” value in the test with DLD1 [3] was found to be 0.996 ± 0.049; with SW480 [4], 1.04 ± 0.093.

As for `C/C=C(\C)C(=O)[C@@H](C)/C=C(\C)[C@H]1O[C@@](O)([C@@](O)(CC)C(=O)N[C@@H]2C(=O)N3NCCC[C@@H]3C(=O)N(O)[C@@H](C)C(=O)N(C)[C@H](C)C(=O)N3NCCC[C@H]3C(=O)N[C@H]([C@H](C)O)C(=O)O[C@H]2C(C)C)CC[C@@H]1C`, the cell viability worked out at 0.983 ± 0.053 in the test with DLD1 [1], 1.01 ± 0.17 in the test on HCT116 and 1.08 in the test on SW480 [2]. Besides, the “TCF/Wnt firefly luciferase reporter signal” value turned out to be 1.01 ± 0.065 in the test with DLD1 [3] and 1.06 ± 0.035 with SW480 [4].

On to `COc1cccc2c1CCC1CC(=O)CC[C@]21C` (stereo not given in full), for which the cell viability turned out to be 1.06 ± 0.014 with DLD1 [1], 1.02 ± 0.086 in the test on HCT116 and 1.02 ± 0.035 in the test with SW480 [2]. Also, the “TCF/Wnt firefly luciferase reporter signal” value in the test on DLD1 [3] stood at 0.972 ± 0.016; with SW480 [4] it was 1.04 ± 0.17.

With `O=c1c(O)c(-c2ccc(O)cc2O)oc2cc(O)cc(O)c12`, the cell viability was 1.11 ± 0.11 in the test with DLD1 [1], 1.155 ± 0.0071 in the test with HCT116 and 1.15 in the test with SW480 [2]. Besides, the results for the “TCF/Wnt firefly luciferase reporter signal” value in the test on DLD1 [3] and with SW480 [4] were 1.11 ± 0.099 and 1.11 ± 0.15, respectively.

Take `Oc1c(Cl)cc(Cl)c2cccnc12`: the figures for the cell viability in the test with DLD1 [1], with HCT116 and with SW480 [2] were 0.9925 ± 0.00071, 1.02 ± 0.081 and 0.963 ± 0.033, respectively. In addition, the “TCF/Wnt firefly luciferase reporter signal” value is 1.03 ± 0.16 with DLD1 [3] and 1.07 ± 0.021 in the test with SW480 [4].

Regarding `CC(=O)N[C@@H](CC(=O)c1ccccc1N)C(=O)O` [N-Acetyl-kynurenine], the results for the cell viability in the test on DLD1 [1], with HCT116 and with SW480 [2] were 1.09 ± 0.12, 1.12 ± 0.11 and 1.01 ± 0.044, respectively. Also, the “TCF/Wnt firefly luciferase reporter signal” value with DLD1 [3] was found to be 0.859 ± 0.17; in the test with SW480 [4], 1.05 ± 0.078.

`COc1ccc(/C=C/C(=O)c2ccc(O)cc2O)cc1OC`: the cell viability is 0.955 ± 0.046 with DLD1 [1], 1.04 ± 0.035 in the test with HCT116 and 1.08 ± 0.042 in the test on SW480 [2]. Also, the entries for the “TCF/Wnt firefly luciferase reporter signal” value with DLD1 [3] and in the test with SW480 [4] were 1.03 and 0.986 ± 0.062, respectively.

`COc1cccc2c1C(=O)c1c(O)c3c(c(O)c1C2=O)C[C@@](O)(C(C)=O)C[C@@H]3O[C@H]1C[C@H](NC=O)[C@H](O)[C@H](C)O1` [Baumycin C1]: the results for the cell viability with DLD1 [1], with HCT116 and with SW480 [2] were 0.9535 ± 0.0021, 0.838 ± 0.081 and 0.9955 ± 0.0035, respectively. For the same compound, the “TCF/Wnt firefly luciferase reporter signal” value with DLD1 [3] stood at 0.955 ± 0.042; in the test with SW480 [4], 1.05 ± 0.057.

For `Cn1c(=O)c2nc(C3CCCC3)[nH]c2n(C)c1=O`, the values for the cell viability with DLD1 [1], with HCT116 and with SW480 [2] were 1.07 ± 0.064, 1.05 ± 0.1 and 1.02 ± 0.047, respectively. The “TCF/Wnt firefly luciferase reporter signal” value with DLD1 [3] came to 1.01 ± 0.17; with SW480 [4], 0.968 ± 0.039.

As for `C=CCSCC1Nc2cc(Cl)c(S(N)(=O)=O)cc2S(=O)(=O)N1` (stereo not given), the cell viability worked out at 1.07 ± 0.042 in the test with DLD1 [1], 1.11 ± 0.085 with HCT116 and 1.03 ± 0.021 in the test on SW480 [2]. Besides, the results for the “TCF/Wnt firefly luciferase reporter signal” value in the test with DLD1 [3] and in the test on SW480 [4] were 1.06 ± 0.071 and 1.02 ± 0.028, respectively.

On to `C[C@]12C=CC(=O)C=C1CC[C@@H]1[C@@H]2[C@@H](O)C[C@@]2(C)[C@H]1CC[C@]2(O)C(=O)COP(=O)(O)O`, for which the cell viability with DLD1 [1] turned out to be 1.04 ± 0.021; with HCT116, 1; with SW480 [2] it was 0.943 ± 0.033. Moreover, the “TCF/Wnt firefly luciferase reporter signal” value turned out to be 1.04 ± 0.14 in the test with DLD1 [3] and 1.06 ± 0.014 with SW480 [4].

As to `CCCn1c(=O)c2[nH]c(C3CCCC3)nc2n(CCC)c1=O`, the values for the cell viability in the test with DLD1 [1], in the test with HCT116 and in the test on SW480 [2] were 0.998 ± 0.059, 1.03 ± 0.047 and 1.02 ± 0.037, respectively. Besides, the “TCF/Wnt firefly luciferase reporter signal” value with DLD1 [3] was 1.04 ± 0.16; in the test on SW480 [4], 0.968 ± 0.073.

For the compound `COc1cccc(/C=C/C(=O)O)c1C(C)C`, the cell viability with DLD1 [1] is 0.981 ± 0.042; in the test on HCT116, 1.03 ± 0.093; with SW480 [2] it was 1 ± 0.041. For the same compound, the “TCF/Wnt firefly luciferase reporter signal” value in the test on DLD1 [3] was 1.12 ± 0.26; in the test on SW480 [4], 1.03 ± 0.17.

On to `CC(=O)O[C@@H]1C2=C(C)C=C(O2)[C@H]2O[C@]2(C)C[C@H]2C=C(C(=O)O2)[C@H](OC(C)=O)CC1[C@@]1(C)CO1` (stereo not given in full) [bipinnatin H], for which the cell viability with DLD1 [1] was 1.1 ± 0.13; with HCT116 it was 1.08 ± 0.17; in the test on SW480 [2], 0.984 ± 0.023. In addition, the “TCF/Wnt firefly luciferase reporter signal” value is 0.897 ± 0.16 in the test on DLD1 [3] and 0.7915 ± 0.0021 in the test on SW480 [4].

For `C=C[C@]1(C)C=C2C(=O)[C@@]3(O)OC(=O)[C@@]4(CCCC(C)(C)[C@H]34)[C@@]2(O)CC1` [Sphaeropsidin A], the cell viability with DLD1 [1] was 0.898 ± 0.16; with HCT116 it was 0.973 ± 0.067; in the test on SW480 [2], 0.952 ± 0.015. Also, the results for the “TCF/Wnt firefly luciferase reporter signal” value with DLD1 [3] and with SW480 [4] were 0.938 ± 0.086 and 1.05 ± 0.19, respectively.

The values above are taken from the supplement of paper PMC6522484.
